The panel holds about 83,000 compounds, 20% with a hit somewhere; the sample as a whole holds those more often.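 Cells were grown in 96-well plates and exposed to the test compound at a single concentration for 48 hours; results are reported as percent growth, with values below 10 considered active.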 Values without a mark were called inactive. Active and inactive are the calls of the source.
How the values were obtained:
Assay in all cases: NCI-60 one-dose screen, 48 h (100 = growth as untreated, 0 = no growth, -100 = all killed)
NCI-H23 lung = details: 10 µM unless noted
NCI-H226 lung = details: 10 µM unless noted
NCI-H322M lung = details: 10 µM unless noted
HOP-62 NSCLC = details: 10 µM unless noted
NCI-H460 lung = details: 10 µM unless noted
HOP-92 NSCLC = details: 10 µM unless noted
NCI-H522 lung = details: 10 µM unless noted
A549/ATCC NSCLC = details: 10 µM unless noted
786-0 renal = details: 10 µM unless noted
COLO 205 colon = details: 10 µM unless noted
DU-145 prostate = details: 10 µM unless noted
K-562 leukemia = details: 10 µM unless noted
MALME-3M melanoma = details: 10 µM unless noted
MDA-MB-231 breast = details: 10 µM unless noted
RXF 393 renal = details: 10 µM unless noted
SF-268 CNS = details: 10 µM unless noted
SF-295 CNS = details: 10 µM unless noted
SF-539 CNS = details: 10 µM unless noted
UACC-257 melanoma = details: 10 µM

Structure (SMILES)	growth (NCI-H23 lung)	growth (NCI-H226 lung)	growth (NCI-H322M lung)	growth (HOP-62 NSCLC) [%]	growth (NCI-H460 lung)	growth (HOP-92 NSCLC)	growth (NCI-H522 lung)	growth (A549/ATCC NSCLC) [%]	growth (786-0 renal) [%]	growth (COLO 205 colon)	growth (DU-145 prostate)	growth (K-562 leukemia)	growth (MALME-3M melanoma)	growth (MDA-MB-231 breast)	growth (RXF 393 renal)	growth (SF-268 CNS) [%]	growth (SF-295 CNS) [%]	growth (SF-539 CNS)	growth (UACC-257 melanoma)
O=C(Nc1ccc(F)cc1)c1cc(-c2ccc(F)cc2F)ccc1O	1.86% (active)	5.87% (active)	9.89% (active)	12	4.82% (active)	-26.6% (active)	-4.42% (active)	30.6	15.5	96.4%	16%	15.4%	-10.5% (active)	17.6%	-21.1% (active)	14.8	25	15.6%	-20.7% (active)
N#Cc1c(NC(=O)c2ccccc2C(F)(F)F)sc2c1CCC(=O)C2	3.19% (active)	13.6%	95.5%	33	13.5%	-36.7% (active)	-4.76% (active)	75.4	28.7	-18.2% (active)	33.8%	10.9%	-17.3% (active)	3.09% (active)	-23.8% (active)	18.9	11	-28.9% (active)	-9.8% (active)
COc1ccc([C@H]2c3[nH]c4ccccc4c3C[C@@H]3C(=O)N(C4CCN(Cc5ccccc5)CC4)CC(=O)N23)c(OC)c1	93.7%	82.3%	90.1%	80.8	54.4%	68%	87%	69.8	74.3	67.1%	86.3%	28.8%	97.1%	77.7%	41.9%	63	94.6	81.7%	94.5%
CN1C(=O)N(C)C2C1NN=c1s/c(=C\c3ccccn3)c(=O)n12 (configuration not stated)	99.1%	99.7%	99.6%	100	108%	96.6%	93.4%	99.8	101	110%	108%	93.9%	92.7%	98%	102%	99.9	99.8	96.3%	96.4%
O=C(/C=C/c1cccc(O)c1)c1ccc(O)cc1	72%	103%	88.5%	79.9	92.8%	104%	65.6%	90.1	85	120%	15.8%	23.2%	106%	89.3%	94.8%	89.9	98.2	43.3%	95.3%
CCN(CC)c1ccc2cc(C(=O)NCCOCCOCCOCCn3cc(CCC(=O)Nc4ccc(C(=O)c5ccc(NC(=O)OC(C)(C)C)cc5)cc4)nn3)c(=O)oc2c1	61.7%	20.3%	74.5%	53.5	78.9%	85.7%	28.4%	73.1	73.2	38.2%	61.8%	38.3%	83.9%	53.7%	69.8%	65	43.3	79.5%	63.1%
Nc1cc(F)ccc1NC(=O)c1ccc(NC(=O)C/C=C/c2cccnc2)cn1	32%	46.8%	40.2%	29.6	30%	5.74% (active)	-4.98% (active)	31.5	41.8	1.22% (active)	-3.71% (active)	20%	11.6%	45.3%	-17.5% (active)	30.8	22.3	6.21% (active)	17.8%
Cc1ccc(NC(=O)c2ccc(CN3CCN(C)CC3)c(C(F)(F)F)c2)cc1Oc1ccc(-c2[nH]nc3ncnc(N)c23)cc1	90.1%	78.4%	96.2%	99.4	93.5%	103%	84.9%	78.6	70.9	52.5%	95.3%	2.49% (active)	-12% (active)	67.5%	42.3%	88	82.8	60.2%	58.5%
